Screening results deposited in PubChem by National Center for Advancing Translational Sciences (NCATS).
Giardia FBPA inh: qHTS Assay for Inhibitors of Fructose-1,6-bisphosphate Aldolase from Giardia Lamblia. purified Giardia FBPA. hit rate 0.71% among 290,000. Potency, µM (series often up to 59.6 µM), inactives show at the highest dose activity, negative = inhibition, most hits filed as inhibitors. A8B2U2; note: potency is the fitted concentration of half-maximal effect; % is set by controls: 0 for no effect and ±100 for the full control effect; nearly all actives have a fitted effect of over 55% in size
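40 nM FBPA preincubated 10 min at RT with compound (up to 57.5 uM final), then substrate plus GAPDH/TPI/NAD/arsenate coupling and diaphorase/resazurin added. Fluorescence read after 20 min at RT, 525/598 nm.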
CHX counter: Cycloheximide Counterscreen for Small Molecule Inhibitors of Shiga Toxin | hit rate 12% among 300,000 | cell reporter, cycloheximide protein synthesis inhibition counterscreen | max response, %; in the data active = max response mostly above about 13%, no sharp cut-off; inactive = mostly below about 14%; note: read at 38.3 µM for the half of the compounds with a filed dose; 0% is about no effect
TbPYK inhibitor: qHTS of Trypanosoma Brucei Inhibitors; Potency, µM (doses to about 76.8 µM), for the others: at the highest dose activity, negative = inhibition, actives largely listed as inhibitors; TbPYK enzyme, Kinase-Glo Plus ATP luminescence, 45 min; hit rate 0.12% among 410,000; note: potency is the fitted concentration of half-maximal effect; % is set by controls: 0 for no effect and ±100 for the full control effect; nearly all actives have a fitted effect of over 50% in size
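TbPYK + substrate in 50 mM TEA pH 7.2, 100 mM KCl, 10 mM MgCl2, 0.05% BSA, 0.01% Tween-20; cpd pinned; ADP 130 uM final; 45 min RT; Kinase-Glo Plus 10 min; luminescence endpoint.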
Shiga toxin inh: A qHTS for Small Molecule Inhibitors of Shiga Toxin | Vero cells, Shiga toxin protein synthesis inhibition reporter | inhibition, % at 38.7 µM | hit rate 9.2% among 290,000; in the data active = inhibition mostly above about 28%, no sharp cut-off; inactive = mostly below about 43%; note: 0% is about no effect
Sm TGR inh: qHTS Assay for the Inhibitors of Schistosoma Mansoni Peroxiredoxins. hit rate 3% among 360,000. AID 485364, 2010. Potency, µM (series often up to 114 µM), without a hit: top-dose activity change, negative = inhibition, usual class: inhibitors. purified TGR, DTNB reduction, TNB absorbance 405 nm; note: potency is the fitted concentration of half-maximal effect; % is set by controls: 0 for no effect and ±100 for the full control effect; nearly all actives have a fitted effect of over 60% in size
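First, TGR (20 nM dispensed) and NADPH were mixed with compound. Second, a 15 min room-temperature incubation followed. Third, further NADPH and then DTNB were added to start the reaction. Finally, TNB absorbance was monitored kinetically.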
LmPK inh: qHTS Assay for Inhibitors of Leishmania Mexicana Pyruvate Kinase (LmPK); Q27686; purified LmPK, Kinase-Glo ATP luminescence, 1 h; Potency, µM (doses to about 57.5 µM), for inactives: at the highest dose activity change, negative = inhibition, hits mostly inhibitors; hit rate 0.37% among 290,000; note: potency is the fitted concentration of half-maximal effect; % is set by controls: 0 for no effect and ±100 for the full control effect
Target sequence (Q27686 whole entry, looked up): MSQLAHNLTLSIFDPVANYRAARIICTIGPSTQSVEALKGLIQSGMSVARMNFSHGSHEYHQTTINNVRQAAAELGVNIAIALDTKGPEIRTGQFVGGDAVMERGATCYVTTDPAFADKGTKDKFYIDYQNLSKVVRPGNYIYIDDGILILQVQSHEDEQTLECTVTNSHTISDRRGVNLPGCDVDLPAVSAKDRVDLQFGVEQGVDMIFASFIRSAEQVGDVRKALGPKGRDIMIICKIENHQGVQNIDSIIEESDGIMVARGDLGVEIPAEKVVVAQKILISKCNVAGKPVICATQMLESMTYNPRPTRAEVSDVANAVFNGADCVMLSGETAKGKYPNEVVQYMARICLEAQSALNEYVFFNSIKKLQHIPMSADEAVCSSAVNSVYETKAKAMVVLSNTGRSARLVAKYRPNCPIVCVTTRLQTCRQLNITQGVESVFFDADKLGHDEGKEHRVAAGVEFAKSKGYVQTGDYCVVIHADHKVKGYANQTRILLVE
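qHTS format; LmPK 0.1 nM; substrates PEP 0.5 mM and ADP 0.1 mM. One-hour room-temperature incubation, then coupled luciferase luminescence; 0.5 nM enzyme wells mark activation.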
* hit, by the source's call; [ ] = dose if it differs, or a comment. The full list was thinned out, with hits kept by preference. Unless noted, calls come from the whole dose curve; as a rule, active = well fitted curve in the direction sought with a large enough effect; inconclusive = small, poorly fitted or top-dose-only effect, or another doubt; inactive = no such curve, though single readings can be large; an effect the other way counts as inactive or inconclusive.

`COc1ccc(C2=NN(C(=O)c3cccs3)C(c3ccc(OC)cc3)C2)cc1` (centres undefined) gave Giardia FBPA inh 1%, CHX counter 13*, TbPYK inhibitor 0%, Shiga toxin inh 22, Sm TGR inh 0% and LmPK inh 7%.
`CC1(C(=O)NS(=O)(=O)C2CC2)CCN(C(=O)c2ccccc2F)C1` (centres undefined) gave TbPYK inhibitor 4%.
NC(=O)c1sc2nc(-c3ccccc3)c3c(c2c1N)CCCC3 was read as Giardia FBPA inh 28%, CHX counter -4, TbPYK inhibitor -25%, Shiga toxin inh -10, Sm TGR inh -33% and LmPK inh -20%.
For CC(=O)Nc1ccc(/C=C(\C#N)C(=O)NC2CCCCC2C)cc1 (centres undefined) the results were Giardia FBPA inh 3%, CHX counter 6, TbPYK inhibitor 2%, Shiga toxin inh -10, Sm TGR inh -11% and LmPK inh 9%.
`C/C(=N/N1CCN(c2ccccn2)CC1)c1ccc([N+](=O)[O-])cc1` gave Giardia FBPA inh 9%, CHX counter 31*, TbPYK inhibitor 7%, Shiga toxin inh 21*, Sm TGR inh -11% and LmPK inh 1%.
Screening CCOc1ccc(/C=N/Nc2ccccn2)cc1OC returned Giardia FBPA inh 0%, CHX counter 39*, TbPYK inhibitor 5%, Shiga toxin inh 110*, Sm TGR inh 28% and LmPK inh -2%.
`CCCCNC(=O)COc1ccccc1[N+](=O)[O-]` gave Giardia FBPA inh -2%, CHX counter 25*, TbPYK inhibitor 5%, Shiga toxin inh 77*, Sm TGR inh 8% and LmPK inh 2%.
S=c1[nH]ncn1/N=C/c1cccc(Oc2ccccc2)c1 was read as Giardia FBPA inh 23%, CHX counter 6, TbPYK inhibitor inconclusive, Shiga toxin inh 12, Sm TGR inh -5% and LmPK inh 10µM*.
`Cc1ccc(-c2nc3ncccn3c2Nc2ccc3c(c2)OCCO3)o1` gave Giardia FBPA inh 7%, CHX counter 27*, TbPYK inhibitor 2%, Shiga toxin inh 70*, Sm TGR inh 50µM* and LmPK inh -4%.
O=[N+]([O-])c1cccc(C2Nc3cccc4cccc(c34)N2)c1 was read as Giardia FBPA inh inconclusive, CHX counter 9, TbPYK inhibitor -1%, Shiga toxin inh 12, Sm TGR inh 35µM* and LmPK inh 0%.
`CSCC(=O)N1CCc2ccc(NC(=O)c3ccccc3Cl)cc2C1` gave Giardia FBPA inh 5%, CHX counter 28*, TbPYK inhibitor -8%, Sm TGR inh -1% and LmPK inh -1%.
`O=C(CSc1ncnc2ccccc12)c1ccco1` gave Giardia FBPA inh -11%, CHX counter 25*, TbPYK inhibitor -15%, Shiga toxin inh 57, Sm TGR inh -23% and LmPK inh -1%.
Screening COc1ccc(Cl)cc1NC(=O)CSc1nnc(C)n2c1cc1occc12 returned TbPYK inhibitor 8% and Sm TGR inh -2%.
`CCc1ccc(NC(=O)Nc2cccc(OC)c2)cc1` gave Giardia FBPA inh -4%, CHX counter 26*, TbPYK inhibitor 5%, Shiga toxin inh 105*, Sm TGR inh 10% and LmPK inh -1%.
Screening Cc1[nH]c(=O)[nH]c(=O)c1/C=N/NC(=O)[C@@H](NC(=O)OC(C)(C)C)C(C)C returned Giardia FBPA inh 8%, CHX counter -3, TbPYK inhibitor 7%, Shiga toxin inh 22, Sm TGR inh 35µM* and LmPK inh 2%.
CCN(CC)C(=O)N[C@H]1C=C2c3cccc4[nH]cc(c34)C[C@@H]2N(C)C1 was read as Giardia FBPA inh -20%[21.7 µM].
For COc1ccc(CC(=O)N/N=C/c2sccc2C)cc1 the results were Giardia FBPA inh 10%, CHX counter 8, TbPYK inhibitor 3%, Shiga toxin inh 24, Sm TGR inh -17% and LmPK inh 2%.
`CCC(=O)N(CCC(c1ccc(C)cc1)c1ccco1)Cc1ccco1` (centres undefined) gave Giardia FBPA inh 3%, CHX counter 9, TbPYK inhibitor -15%, Shiga toxin inh 16, Sm TGR inh 14µM* and LmPK inh 10%.
For N#Cc1nc(-c2ccc(Cl)cc2)oc1NCCc1ccccn1 the results were Giardia FBPA inh 5%, CHX counter 12*, TbPYK inhibitor -23%, Shiga toxin inh 35*, Sm TGR inh 1% and LmPK inh 7%.
CC1CCN(CCCCOc2cccc(Br)c2)CC1 was read as Giardia FBPA inh -16%, CHX counter -4, TbPYK inhibitor -11%, Shiga toxin inh -6, Sm TGR inh -8% and LmPK inh 1%.
`O=C(Nc1nc2c(s1)CCCC2)c1cccnc1` gave Giardia FBPA inh -9%, CHX counter 52*, TbPYK inhibitor -5%, Shiga toxin inh 70*, Sm TGR inh -5% and LmPK inh -12%.
Cc1ccc(C)c(NC(=O)C(Cc2ccccc2)n2cccc2)c1 (centres undefined) was read as TbPYK inhibitor 3% and Sm TGR inh 0%.
c1ccc(CSc2nnc3ccc(-c4ccco4)nn23)nc1 was read as Giardia FBPA inh -9%, CHX counter 34*, TbPYK inhibitor -11%, Shiga toxin inh 67*, Sm TGR inh inconclusive and LmPK inh 3%.
For Cc1ccc(CSCC(=O)N2CCN(c3ccccc3F)CC2)cc1 the results were TbPYK inhibitor 6% and Sm TGR inh -12%.
